Data: PubChem BioAssay (Tox21)
Results filed as inconclusive are left out. Active and inactive are the calls of the source. Unless noted, the call rests on the fitted dose curve; in most records, active means well fitted curve in the direction sought with a large enough effect in the repeat runs; inconclusive means weak or mixed curves; inactive means no such curve, though single readings can be large; an effect the other way counts as inactive or inconclusive.

Legend:
[1] = qHTS assay to identify small molecule agonists of the vitamin D receptor (VDR) signaling pathway - cell viability counter screen (AID 743224); further: series mostly up to about 63 µM; on the % scale 0 is the no-effect control and ±100 the full control effect; nearly all actives have a fitted effect of over 50% in size
In short: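 Cytotoxicity counter screen: VDR-bla cells, 16 h compound exposure at 37C, 5% CO2; CellTiter-Glo luminescence, 30 min RT, same wells as bla read.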

[2] = qHTS assay to identify small molecule antagonists of the vitamin D receptor (VDR) signaling pathway - cell viability counter screen (AID 743225); further: on the % scale 0 is the no-effect control and ±100 the full control effect; nearly all actives have a fitted effect of over 50% in size
In short: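 In this counter screen, VDR-bla HEK 293T cells receive test compound plus 3 nM final calcitriol for 16 h at 37C. Room-temperature steps of 2 h with the beta-lactamase substrate, then 30 min with CellTiter-Glo, precede the luminescence read.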

[3] = qHTS assay to identify small molecule agonists of the NFkB signaling pathway - cell viability counter screen (AID 1159515; calls by dose curve; further: series mostly up to about 61 µM; on the % scale 0 is the no-effect control and ±100 the full control effect; nearly all actives have a fitted effect of over 55% in size)
In short: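 ME-180 NFkB-bla cells, 2,000/well; overnight attach; compound 5 hr, 37 C/5% CO2; LiveBLAzer substrate 1.5 hr RT; then CellTiter-Glo in same wells, 30 min RT, luminescence read.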

[4] = qHTS assay to identify small molecule agonists of the endoplasmic reticulum stress response signaling pathway (AID 1159516; active means well fitted activation curve with a large enough effect in the signal ratio in the repeat runs, not every such curve was filed as active; the % refers to the signal ratio; further: on the % scale 0 is the no-effect control and ±100 the full control effect)
In short: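 HeLa ESRE-bla reporter line; cpd 5 h, 37 C/5% CO2; LiveBLAzer B/G FRET substrate 2 h RT; ex 405, em 460/530 nm.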

[5] = qHTS assay to identify small molecule agonists of the endoplasmic reticulum stress response signaling pathway - cell viability counter screen (AID 1159517; calls by dose curve;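 further: HeLa cells carrying an ER stress response element beta-lactamase reporter; series mostly up to about 61 µM; on the % scale 0 is the no-effect control and ±100 the full control effect; nearly all actives have a fitted effect of over 50% in size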)
In short: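 Cytotoxicity of test compounds toward ESRE-bla HeLa cells was assessed after 5 hr exposure. The luminescent CellTiter-Glo signal was measured 30 min after reagent addition.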

[6] = qHTS assay to identify small molecule antagonists of the retinoid-related orphan receptor gamma (ROR-gamma) signaling pathway - cell viability counter screen (AID 1159520); further: on the % scale 0 is the no-effect control and ±100 the full control effect; nearly all actives have a fitted effect of over 50% in size
In short: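 Tet-on ROR gamma CHO cells (1,000/well) were plated 4 hr, given compounds in DMSO for 2 hr at 37 C, then induced with 1 uM final doxycycline for 16 hr. Viability was read as ATP by CellTiter-Glo luminescence after 30 min.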

[7] = target: Nuclear receptor ROR-gamma (Homo sapiens) (UniProt P51449); experiment: qHTS assay to identify small molecule antagonists of the retinoid-related orphan receptor gamma (ROR-gamma) signaling pathway (AID 1159521)
In short: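 Screening format: cell-based luciferase reporter in CHO cells with doxycycline-inducible RORγ. Compound pre-exposure lasts 2 h, doxycycline is 1 uM final, induction runs 16 h at 37 C, and ONE-Glo luminescence is read.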

[8] = qHTS assay to identify small molecule agonists of the AP-1 signaling pathway - cell viability counter screen (AID 1159525; calls by dose curve; further: nearly all actives have a fitted effect of over 55% in size)
In short: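 Each titration point was normalised to DMSO and tetra n-octyl ammonium bromide controls. The read was Cell Titer Glo luminescence after 30 min at RT, following 5 h compound exposure of ME-180 AP-1-bla cells at 37 °C.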

[9] = qHTS assay to identify small molecule agonists of the AP-1 signaling pathway (AID 1159526; calls by dose curve; further: on the % scale 0 is the no-effect control and ±100 the full control effect)
[10] = target: Retinoic acid receptor RXR-alpha (Homo sapiens) (UniProt P19793); experiment: qHTS assay to identify small molecule agonists of the RXR signaling pathway (AID 1159527; calls by dose curve; further: on the % scale 0 is the no-effect control and ±100 the full control effect; nearly all actives have a fitted effect of over 35% in size)
Chain of Retinoic acid receptor RXR-alpha (Homo sapiens) (P19793 whole entry, looked up): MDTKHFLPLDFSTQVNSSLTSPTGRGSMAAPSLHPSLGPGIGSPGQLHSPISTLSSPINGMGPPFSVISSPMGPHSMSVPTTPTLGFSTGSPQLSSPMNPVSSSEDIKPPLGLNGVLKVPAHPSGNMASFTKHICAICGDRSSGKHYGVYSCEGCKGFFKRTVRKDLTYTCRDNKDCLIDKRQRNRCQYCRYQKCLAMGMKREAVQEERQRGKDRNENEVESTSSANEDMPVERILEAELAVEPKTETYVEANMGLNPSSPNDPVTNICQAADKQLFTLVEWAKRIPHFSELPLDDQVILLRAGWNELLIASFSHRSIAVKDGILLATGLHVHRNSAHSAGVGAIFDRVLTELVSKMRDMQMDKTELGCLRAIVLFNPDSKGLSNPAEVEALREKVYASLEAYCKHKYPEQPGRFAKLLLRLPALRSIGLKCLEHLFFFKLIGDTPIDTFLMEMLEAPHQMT
In short: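 Fluorescence ratio readout (460 vs 530 nm) from GeneBLAzer RXR-alpha HEK 293T cells after 16 hr compound treatment; cells seeded 5 hr beforehand in low-serum, charcoal-stripped medium.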

[11] = qHTS assay to identify small molecule antagonists of the retinoid acid receptor (RAR) signaling pathway - cell viability counter screen (AID 1159551); further: on the % scale 0 is the no-effect control and ±100 the full control effect; nearly all actives have a fitted effect of over 35% in size
In short: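 C3RL4 RARE-luciferase line; cpds + retinol 1 uM final, 6 h, 37 C/5% CO2; CellTiter-Glo ATP luminescence, 30 min RT.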

[12] = qHTS assay to identify small molecule antagonists of the retinoic acid receptor (RAR) signaling pathway (AID 1159552)
In short: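 Using a RARE-driven luciferase construct in C3RL4 cells, retinol at 1 uM final provided the agonist stimulus while compounds were co-applied. After 6 hours at 37 C, luminescence was recorded to flag inhibitors of retinol signaling.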

[13] = qHTS assay to identify small molecule agonists of the retinoic acid receptor (RAR) signaling pathway (AID 1159553); further: on the % scale 0 is the no-effect control and ±100 the full control effect
In short: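 RARE-luc C3RL4 cells; overnight attachment 37 C/5% CO2; compound (DMSO) 6 hr; luciferase reagent, 30 min RT; luminescence read-out.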

[14] = qHTS assay to identify small molecule agonists of the RXR signaling pathway - cell viability counter screen (AID 1159529)
In short: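 Viability read-out for the RXR-alpha agonist qHTS: luminescent CellTiter-Glo signal after 30 min at RT. HEK 293T bla reporter cells, 2% charcoal-stripped FBS, 16 hr compound incubation; tetraoctyl ammonium bromide as cytotoxic control.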

[15] = qHTS assay to identify small molecule antagonists of the estrogen related receptor (ERR) signaling pathway - cell viability counter screen (AID 1224818); further: series mostly up to about 46 µM; on the % scale 0 is the no-effect control and ±100 the full control effect
In short: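 Fluorescence from CellTiter-Fluor, read 30 min after reagent addition at 37 C, measured viability of ERR cells exposed to compounds for 17.5 h. Cells had settled 6 h before dosing.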

[16] = qHTS assay to identify small molecule antagonists of the estrogen related receptor (ERR) signaling pathway (AID 1224819)
In short: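 Luminescence readout (One-Glo, 30 min, RT) of ERR cell line after 18 h compound exposure at 37 C; cells seeded 2,000/well, pre-incubated 6 h, compounds pinned from DMSO stocks.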

[17] = qHTS assay to identify small molecule agonists of the estrogen related receptor (ERR) signaling pathway (AID 1224820); further: on the % scale 0 is the no-effect control and ±100 the full control effect
In short: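 Following a 6 h settling period, 2,000 ERR cells per well receive DMSO-dissolved compounds by pin tool and incubate 18 h at 37 C; agonist activity is scored from One-Glo luminescence read 30 min post-addition.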

[18] = qHTS assay to identify small molecule antagonists of the estrogen related receptor signaling pathway with the pleiotropic PPARgamma coactivator (PGC) cell viability counter screen (AID 1224822)
In short: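 Fluorescence read-out of CellTiter-Fluor after 30 min at 37 C; PGC/ERR cells, 2,000 per well, had been exposed to DMSO-dissolved compounds for 17.5 h following a 6 h pre-incubation.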

C1CCNCC1
inactive: Potency [1] | Potency [2] | Potency [3] | Potency [4] | Potency [5] | Potency [6] | Potency [7] | Potency [8] | Potency [9] | Potency [10] | Potency [11] | Potency [12]

Clc1ccc2ccccc2c1
inactive: Potency [1] | Potency [2] | Potency [3] | Potency [4] | Potency [5] | Potency [6] | Potency [7] | Potency [8] | Potency [9] | Potency [10] | Potency [11] | Potency [12] | Potency [13]

C=C(Cl)Cl
inactive: Potency [2] | Potency [3] | Potency [4] | Potency [5] | Potency [6] | Potency [7] | Potency [8] | Potency [9] | Potency [10] | Potency [11] | Potency [13]

CC(C)(C)c1ccc(CCOc2ncnc3ccccc23)cc1
inactive: Potency [1] | Potency [3] | Potency [4] | Potency [5] | Potency [6] | Potency [7] | Potency [8] | Potency [9] | Potency [10] | Potency [11] | Potency [12]

COCc1cnc(C2=NC(C)(C(C)C)C(=O)N2)c(C(=O)O)c1 (configuration not stated)
inactive: Potency [3] | Potency [4] | Potency [5] | Potency [6] | Potency [7] | Potency [8] | Potency [9] | Potency [14] | Potency [11] | Potency [12]

CN1CC[C@]23c4c5ccc(O)c4O[C@H]2[C@@H](O)C=C[C@H]3[C@H]1C5
inactive: Potency [1] | Potency [2] | Potency [3] | Potency [4] | Potency [5] | Potency [6] | Potency [7] | Potency [8] | Potency [9] | Potency [14] | Potency [11] | Potency [13]

CCC(C)Cl (configuration not stated)
inactive: Potency [1] | Potency [2] | Potency [3] | Potency [4] | Potency [5] | Potency [6] | Potency [7] | Potency [8] | Potency [9] | Potency [10] | Potency [11] | Potency [12]

C=CCN1C[C@H](C)N([C@H](c2ccc(C(=O)N(CC)CC)cc2)c2cccc(OC)c2)C[C@H]1C
inactive: Potency [1] | Potency [3] | Potency [4] | Potency [5] | Potency [6] | Potency [7] | Potency [8] | Potency [9] | Potency [10] | Potency [11] | Potency [12] | Potency [13]

Cc1cccc(C)c1NC1=NCCCS1
inactive: Potency [1] | Potency [2] | Potency [3] | Potency [4] | Potency [5] | Potency [6] | Potency [7] | Potency [8] | Potency [9] | Potency [14] | Potency [11] | Potency [12] | outcome [15] | outcome [16] | outcome [17] | outcome [18]

Nc1c(Br)cc(Br)c2c1C(=O)c1ccccc1C2=O
inactive: Potency [1] | Potency [2] | Potency [3] | Potency [4] | Potency [5] | activity, negative = cytotoxicity [6] -2.6% [at 19 µM] | activity change, negative = inhibition [7] 13.2% [at 19 µM] | viability change, negative = cytotoxic [8] 1.64% [at 15.8 µM] | activation [9] 0.821% [at 15.8 µM] | activity change, negative = cytotoxicity [14] 4.15% [at 15.8 µM] | activity change, negative = cytotoxicity [11] 0.857% [at 19 µM] | activity, negative = inhibition [12] 12.6% [at 19 µM] | Potency [13]
